Data from PubChem BioAssay.
Activity calls are given as the source filed them.

How the values were obtained:
[1] = binders of probe aFSTL3 on microarray, primary screen, stem cell growth factor project, biochemical, small-molecule microarray, fluorescence 635/667 (AID 1064); settings: higher = more signal;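 also: measures binding of the biotinylated anti-FSTL3 antibody to printed compounds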
[2] = binders from COS7 lysate, DM2A8 probe, primary screen, torsin A project, cell lysate, small-molecule microarray, fluorescence 635/667 (AID 1065); settings: higher = more signal, COS7 lysate expressing mutant human TOR1A
[3] = binders of probe aFGF2 on microarray, primary screen, stem cell growth factor project, biochemical, small-molecule microarray, fluorescence 635/667 (AID 1067); settings: higher = more signal;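 also: measures binding of biotinylated aFGF2 protein to printed compounds on slides; z-score merges feature fluorescence and signal-to-noise across triplicate slides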
[4] = binders of probe aFGF10 on microarray, primary screen, stem cell growth factor project, biochemical, small-molecule microarray, fluorescence 635/667 (AID 1071); settings: higher = more signal;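 also: score merges 667 nm spot intensity and signal to noise from triplicate slides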
[5] = target: Neurogenic locus notch homolog protein 2 (Homo sapiens) (UniProt Q04721); assay: Notch2 binders on small-molecule microarrays, primary screen, biochemical, small-molecule microarray, 635 nm fluorescence, stem cell growth factors (AID 1073); settings: Notch2 binding, higher = more signal
[6] = target: Pro-neuregulin-1, membrane-bound isoform (Homo sapiens) (UniProt Q02297); assay: NRG1 binders on small-molecule microarrays, primary screen, psychiatric disease protein project, biochemical, small-molecule microarray, fluorescence 635/667 (AID 1075); settings: NRG1 binding, 635 nm fluorescence, higher = more signal;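 also: score combines 667 nm spot fluorescence with signal to noise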
[7] = system: Neuregulin-1 EGF-like domain; assay: binders of neuregulin-1 EGF-like domain, primary screen, biochemical, small-molecule microarray, 635 nm fluorescence (AID 1081); settings: small-molecule microarray binding, higher = more signal;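 also: binding of the protein to compounds printed on small-molecule microarray slides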
[8] = FRG1 promoter luciferase signal modulators, primary screen, FRG1 inhibition for FSHD, cell-based, C2C12 myotubes, firefly/Renilla luciferase, luminescence (AID 1084); settings: higher = more signal, called active from +8 up or from −8 down
[9] = binders of probe aFST on microarray, primary screen, stem cell growth factor project, biochemical, small-molecule microarray, fluorescence 635/667 (AID 1086); settings: higher = more signal;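 also: score merges 667 nm fluorescence with signal-to-noise of each printed compound spot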
[10] = binders of probe aHhip on microarray, primary screen, stem cell growth factor project, biochemical, small-molecule microarray, fluorescence 635/667 (AID 1087); settings: higher = more signal;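 also: score merges spot fluorescence at 667nm with spot signal to noise ratio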
[11] = system: PRMT1 (protein arginine N-methyltransferase 1); assay: PRMT1 binders on small-molecule microarrays, primary screen, biochemical, small-molecule microarray, 635 nm fluorescence (AID 1088); settings: small-molecule microarray binding, higher = more signal;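 also: binding of Prmt1 protein to compounds spotted on small-molecule microarray slides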
[12] = yeast growth modulation, basal conditions, primary screen, YJM789 clinical isolate, OD600, 24 h (AID 1089);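 also: growth of clinical yeast isolate S. cerevisiae YJM 789 seeded 1000 cells per well; test concentration not given here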; settings: S. cerevisiae YJM789 growth, higher = more signal, called active from +8 up or from −8 down
[13] = fission yeast growth modulation, primary screen, strain 972, OD600, 24 h, no modulator (AID 1090);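 also: basal condition with compound alone and no growth modifier present; test concentration not given here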; settings: S. pombe 972 growth, higher = more signal, called active from +8 up or from −8 down
[14] = S. cerevisiae growth modulation with rapamycin, primary screen, strain BY4716, OD600, 96 h (AID 1091); settings: higher = more signal, called active from +8 up or from −8 down; also: test concentration not given here
[15] = target: Torsin-1A-interacting protein 2 (Homo sapiens) (UniProt Q8NFQ8); assay: LULL1 binders on small-molecule microarray, primary screen, cell lysate, human LULL1 lysate, 635/667 nm fluorescence (AID 1092); settings: hLULL1 lysate binding, 635 nm fluorescence, higher = more signal;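 also: probe is lysate of COS7 cells overexpressing human LULL1; score merges per-feature 667 nm fluorescence with signal-to-noise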
[16] = E. coli growth modulation, two-sided OD650, primary screen, E. coli filamentation project, strain DRC41, 24 h (AID 1093); settings: OD650, 24 h, higher = more signal, called active from +8 up or from −8 down;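 also: MC1000 strain lacking acrAB efflux and sulA so SOS filamentation is blocked; test concentration not given here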
[17] = small-molecule microarray binders of probe aLefty2, primary screen, biochemical, biotinylated probe, 635/667 nm fluorescence (AID 1094); settings: higher = more signal;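 also: score merges spot fluorescence near 667 nm with spot signal-to-noise ratio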
[18] = system: Noggin (protein binding on small-molecule microarray); assay: Noggin binders on small-molecule microarray, primary screen, biochemical, 635/667 nm fluorescence (AID 1095); settings: 635 nm fluorescence, higher = more signal;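 also: score merges 667 nm feature fluorescence with signal to noise over triplicate slides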
[19] = target: Neurogenic locus notch homolog protein 3 (Homo sapiens) (UniProt Q9UM47); assay: NOTCH3 binders on small-molecule microarray, primary screen, biochemical, 635/667 nm fluorescence (AID 1096); settings: NOTCH3 binding, 635 nm fluorescence, higher = more signal
[20] = small-molecule microarray binders of probe aEGFR, primary screen, biochemical, biotinylated probe, 635/667 nm fluorescence (AID 1097); settings: higher = more signal;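 also: probe is a biotinylated anti-EGFR antibody binding compounds printed on slides; score combines fluorescence near 667 nm and signal to noise of each spot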

Neurogenic locus notch homolog protein 3 (Homo sapiens), sequence (Q9UM47 whole entry, looked up): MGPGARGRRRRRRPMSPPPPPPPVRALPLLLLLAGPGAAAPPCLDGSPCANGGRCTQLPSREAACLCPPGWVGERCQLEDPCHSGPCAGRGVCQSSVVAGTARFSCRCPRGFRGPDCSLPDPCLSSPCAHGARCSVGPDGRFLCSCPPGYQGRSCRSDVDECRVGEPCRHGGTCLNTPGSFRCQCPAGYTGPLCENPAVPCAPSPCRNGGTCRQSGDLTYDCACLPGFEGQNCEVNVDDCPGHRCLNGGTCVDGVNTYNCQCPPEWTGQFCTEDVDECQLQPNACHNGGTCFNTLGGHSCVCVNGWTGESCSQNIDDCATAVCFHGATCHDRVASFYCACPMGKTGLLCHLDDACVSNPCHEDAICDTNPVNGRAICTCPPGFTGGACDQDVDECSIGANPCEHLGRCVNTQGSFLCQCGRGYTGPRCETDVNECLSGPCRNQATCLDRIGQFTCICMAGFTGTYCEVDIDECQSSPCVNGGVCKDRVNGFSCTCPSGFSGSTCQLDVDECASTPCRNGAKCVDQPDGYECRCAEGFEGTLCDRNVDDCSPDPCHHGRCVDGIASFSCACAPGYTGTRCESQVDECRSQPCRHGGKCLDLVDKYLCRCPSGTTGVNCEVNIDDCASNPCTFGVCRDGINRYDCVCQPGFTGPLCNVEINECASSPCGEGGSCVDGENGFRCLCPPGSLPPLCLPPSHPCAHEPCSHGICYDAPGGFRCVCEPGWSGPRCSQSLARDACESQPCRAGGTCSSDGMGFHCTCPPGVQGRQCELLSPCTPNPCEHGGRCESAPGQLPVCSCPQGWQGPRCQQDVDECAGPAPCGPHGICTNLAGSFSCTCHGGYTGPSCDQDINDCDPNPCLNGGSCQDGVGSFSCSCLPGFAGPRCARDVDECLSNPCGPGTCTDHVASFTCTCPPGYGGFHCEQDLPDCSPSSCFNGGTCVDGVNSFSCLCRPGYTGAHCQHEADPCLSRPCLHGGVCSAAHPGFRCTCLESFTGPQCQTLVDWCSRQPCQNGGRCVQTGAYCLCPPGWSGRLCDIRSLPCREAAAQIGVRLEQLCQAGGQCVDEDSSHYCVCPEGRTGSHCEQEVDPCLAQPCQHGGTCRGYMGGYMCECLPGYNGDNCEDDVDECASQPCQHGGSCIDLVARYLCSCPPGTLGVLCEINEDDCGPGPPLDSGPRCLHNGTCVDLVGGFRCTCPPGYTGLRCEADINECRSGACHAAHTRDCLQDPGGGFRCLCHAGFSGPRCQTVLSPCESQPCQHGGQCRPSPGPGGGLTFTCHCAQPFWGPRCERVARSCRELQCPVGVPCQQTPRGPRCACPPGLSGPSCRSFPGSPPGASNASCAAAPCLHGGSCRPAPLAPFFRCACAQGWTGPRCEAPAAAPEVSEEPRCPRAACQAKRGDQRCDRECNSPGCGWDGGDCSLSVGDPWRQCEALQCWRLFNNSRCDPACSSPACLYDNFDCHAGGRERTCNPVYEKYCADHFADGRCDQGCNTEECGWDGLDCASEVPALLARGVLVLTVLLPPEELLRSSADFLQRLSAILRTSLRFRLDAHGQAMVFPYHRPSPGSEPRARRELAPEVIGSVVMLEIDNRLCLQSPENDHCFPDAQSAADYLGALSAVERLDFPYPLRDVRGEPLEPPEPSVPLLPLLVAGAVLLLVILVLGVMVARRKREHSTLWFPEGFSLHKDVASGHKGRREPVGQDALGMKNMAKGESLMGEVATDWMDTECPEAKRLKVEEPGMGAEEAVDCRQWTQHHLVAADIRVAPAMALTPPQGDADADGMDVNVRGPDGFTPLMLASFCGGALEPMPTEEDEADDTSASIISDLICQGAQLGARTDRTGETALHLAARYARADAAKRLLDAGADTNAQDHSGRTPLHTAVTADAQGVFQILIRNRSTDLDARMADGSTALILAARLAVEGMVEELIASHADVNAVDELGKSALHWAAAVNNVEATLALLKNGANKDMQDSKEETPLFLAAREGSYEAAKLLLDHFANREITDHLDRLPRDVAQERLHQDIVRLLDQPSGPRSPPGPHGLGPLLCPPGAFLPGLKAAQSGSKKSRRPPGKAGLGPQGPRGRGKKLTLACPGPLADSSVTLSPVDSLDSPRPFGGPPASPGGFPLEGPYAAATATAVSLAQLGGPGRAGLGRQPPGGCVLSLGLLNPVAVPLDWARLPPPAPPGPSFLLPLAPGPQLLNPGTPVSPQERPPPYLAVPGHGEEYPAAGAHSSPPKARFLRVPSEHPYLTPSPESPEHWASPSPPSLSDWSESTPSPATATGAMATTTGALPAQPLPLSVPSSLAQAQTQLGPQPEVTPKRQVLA
Neurogenic locus notch homolog protein 2 (Homo sapiens), sequence (Q04721 whole entry, looked up, canonical isoform): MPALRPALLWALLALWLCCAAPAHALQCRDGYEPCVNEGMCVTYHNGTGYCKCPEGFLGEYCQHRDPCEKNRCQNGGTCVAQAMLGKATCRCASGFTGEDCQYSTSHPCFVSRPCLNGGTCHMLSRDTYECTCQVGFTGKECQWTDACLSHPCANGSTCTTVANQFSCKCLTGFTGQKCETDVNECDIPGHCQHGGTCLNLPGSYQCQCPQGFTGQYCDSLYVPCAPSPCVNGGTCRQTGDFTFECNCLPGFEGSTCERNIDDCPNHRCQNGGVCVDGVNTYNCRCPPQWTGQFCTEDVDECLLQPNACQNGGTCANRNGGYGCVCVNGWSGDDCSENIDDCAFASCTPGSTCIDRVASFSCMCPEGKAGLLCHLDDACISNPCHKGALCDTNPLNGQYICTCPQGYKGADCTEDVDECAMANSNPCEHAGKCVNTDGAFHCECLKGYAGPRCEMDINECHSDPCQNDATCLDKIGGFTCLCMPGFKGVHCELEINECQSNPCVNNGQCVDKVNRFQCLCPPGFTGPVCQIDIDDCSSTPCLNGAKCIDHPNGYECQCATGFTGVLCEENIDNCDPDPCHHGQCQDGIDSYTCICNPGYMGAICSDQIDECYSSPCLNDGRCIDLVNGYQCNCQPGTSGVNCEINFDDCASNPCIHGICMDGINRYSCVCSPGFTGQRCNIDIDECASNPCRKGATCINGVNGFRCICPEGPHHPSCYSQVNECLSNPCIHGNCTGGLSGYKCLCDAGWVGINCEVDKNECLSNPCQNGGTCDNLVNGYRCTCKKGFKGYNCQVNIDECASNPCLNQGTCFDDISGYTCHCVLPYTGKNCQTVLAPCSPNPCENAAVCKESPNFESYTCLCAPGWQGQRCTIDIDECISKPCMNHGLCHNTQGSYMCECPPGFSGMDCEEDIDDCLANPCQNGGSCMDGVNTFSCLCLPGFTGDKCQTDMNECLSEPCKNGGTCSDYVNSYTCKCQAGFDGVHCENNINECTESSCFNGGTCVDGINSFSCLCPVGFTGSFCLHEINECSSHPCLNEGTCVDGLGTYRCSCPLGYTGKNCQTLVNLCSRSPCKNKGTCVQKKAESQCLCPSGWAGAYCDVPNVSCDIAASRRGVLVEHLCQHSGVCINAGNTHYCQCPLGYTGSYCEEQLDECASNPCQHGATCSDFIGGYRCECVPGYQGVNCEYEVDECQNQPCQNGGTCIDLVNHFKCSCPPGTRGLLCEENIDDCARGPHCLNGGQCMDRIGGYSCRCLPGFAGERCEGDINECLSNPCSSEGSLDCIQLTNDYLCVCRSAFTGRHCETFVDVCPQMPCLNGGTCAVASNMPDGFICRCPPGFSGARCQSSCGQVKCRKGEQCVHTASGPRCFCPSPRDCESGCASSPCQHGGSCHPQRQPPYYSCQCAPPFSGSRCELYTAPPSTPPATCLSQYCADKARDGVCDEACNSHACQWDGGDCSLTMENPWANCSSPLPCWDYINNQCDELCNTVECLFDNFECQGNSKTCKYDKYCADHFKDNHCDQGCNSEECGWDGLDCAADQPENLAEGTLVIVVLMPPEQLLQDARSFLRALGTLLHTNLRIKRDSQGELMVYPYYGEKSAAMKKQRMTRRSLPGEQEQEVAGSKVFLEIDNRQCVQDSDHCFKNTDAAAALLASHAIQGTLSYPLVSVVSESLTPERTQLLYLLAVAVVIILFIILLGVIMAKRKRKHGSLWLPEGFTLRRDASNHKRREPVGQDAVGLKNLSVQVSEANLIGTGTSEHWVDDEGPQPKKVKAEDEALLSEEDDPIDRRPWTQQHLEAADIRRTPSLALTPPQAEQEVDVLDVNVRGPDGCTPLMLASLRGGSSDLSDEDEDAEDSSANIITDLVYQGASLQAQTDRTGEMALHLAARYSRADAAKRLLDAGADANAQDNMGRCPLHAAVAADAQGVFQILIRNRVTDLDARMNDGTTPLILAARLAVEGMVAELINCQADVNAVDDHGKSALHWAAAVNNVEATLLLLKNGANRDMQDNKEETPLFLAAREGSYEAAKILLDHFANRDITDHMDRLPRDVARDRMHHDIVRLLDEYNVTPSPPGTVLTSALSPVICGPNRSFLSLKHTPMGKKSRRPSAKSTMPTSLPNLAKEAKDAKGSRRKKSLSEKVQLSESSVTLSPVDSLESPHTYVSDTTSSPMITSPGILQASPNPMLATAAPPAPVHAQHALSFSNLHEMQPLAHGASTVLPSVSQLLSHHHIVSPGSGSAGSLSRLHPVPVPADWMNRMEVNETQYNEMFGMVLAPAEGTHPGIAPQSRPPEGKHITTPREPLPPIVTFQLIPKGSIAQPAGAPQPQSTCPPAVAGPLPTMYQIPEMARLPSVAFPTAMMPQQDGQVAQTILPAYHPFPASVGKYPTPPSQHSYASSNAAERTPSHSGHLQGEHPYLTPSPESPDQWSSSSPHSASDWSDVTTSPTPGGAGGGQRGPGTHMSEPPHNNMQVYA

SMILES | composite z-score [1] | composite z-score [2] | composite z-score [3] | composite z-score [4] | composite z-score [5] | composite z-score [6] | composite z-score [7] | z-score [8] | composite z-score [9] | composite z-score [10] | composite z-score [11] | z-score [12] | z-score [13] | z-score [14] | composite z-score [15] | z-score [16] | composite z-score [17] | composite z-score [18] | composite z-score [19] | composite z-score [20]
C=CC[C@]1(C(N)=O)N=C(c2ccc(OCCCO)cc2)O[C@H]1c1ccccc1N=[N+]=[N-] | 0.951 | -0.385 | 0.087 | 0.672 | 0.737 | 1.8 | 1.06 | 2.63 (inactive) | 1.69 | -0.306 | 1.37 | 0.344 (inactive) | -1.3 (inactive) | 0.673 (inactive) | 3.33 | 1.94 (inactive) | 0.239 | 0.301 | 0.923 | 0.0049
COc1ccc([Si](C)(C)[C@H]2[C@H](CC(=O)N3CCC[C@H]3CO)O[C@@]3(C(=O)N(C)c4c(Br)cc(C)cc43)[C@@H]2C)cc1 | 0.536 | 1.88 | 0.336 | 1.04 | 0.284 | 2.51 | 1.41 | -1.39 (inactive) | 1.12 | 0.104 | 1.54 | -0.749 (inactive) | -0.108 (inactive) | -0.385 (inactive) | 3.42 | -0.2 (inactive) | 0.412 | 2.05 | 0.498 | 0.459
COc1ccc(C(=O)Nc2cccc(CN3C(=O)[C@]4(O[C@H](CC(=O)N(CCO)Cc5ccccc5)[C@@H]([Si](C)(C)c5ccc(OC)cc5)[C@@H]4C)c4ccccc43)c2)cc1 | -0.211 | 0.333 | -0.0695 | 0.792 | 0.784 | 0.61 | 0.958 | -1.07 (inactive) | -0.16 | 0.2 | 1.05 | 1.22 (inactive) | 0.706 (inactive) | 3.65 (inactive) | 1.69 | 0.854 (inactive) | 0.0553 | 0.701 | 0.255 | -0.0251
C=C(C(=O)CC[C@@H](OC(=O)c1cccnc1)c1cccc(OCCO)c1)C(C)C | -0.512 | -0.0785 | -0.167 | 0.684 | -0.0786 | -0.145 | -0.284 | 1.2 (inactive) | 0.267 | -0.236 | 0.271 | -1.11 (inactive) | -0.0738 (inactive) | 1.04 (inactive) | -0.826 | 1.12 (inactive) | -0.0962 | 0.597 | 0.144 | 0.0391
CCCCCCc1nc(-c2ccc(OC)nc2)c(C)c2c1[Si](C(C)C)(C(C)C)OC2 | -0.314 | -0.0637 | -0.0502 | -0.234 | 0.0716 | -0.64 | -0.59 | 0.329 (inactive) | 0.0446 | -0.0994 | 0.319 | -0.0796 (inactive) | -0.329 (inactive) | 0.182 (inactive) | -0.627 | 0.836 (inactive) | 0.054 | 0.293 | 0.0448 | -0.131
COCCCNC(=O)[C@]1(Cc2ccccc2N=[N+]=[N-])N=C(c2ccc(OCCCO)cc2)O[C@@H]1c1ccccc1 | 0.522 | 1 | 0.286 | 0.232 | 1.4 | 1.73 | 1.27 | -2.74 (inactive) | 1.14 | 0.547 | 1.46 | -1.51 (inactive) | -0.982 (inactive) | 2.48 (inactive) | 3.23 | 1.1 (inactive) | 0.692 | -0.0042 | 0.901 | 0.377
CCN1C(=O)C2CC(=O)C3C(CN(S(=O)(=O)c4ccc(C)cc4)C3c3ccc(C)cc3)C2C1=O (stereo not given) | 0.584 | 0.122 | 0.0174 | 0.183 | 0.308 | 1.61 | 1.18 | -0.812 (inactive) | 0.292 | 0.0053 | 0.751 | -0.01 (inactive) | 0.616 (inactive) | 0.627 (inactive) | 2.75 | 0.398 (inactive) | -0.0176 | -0.841 | 0.627 | -0.0089
CC1C2C(CCCO)=CC(C3C(=O)N(C)C(=O)C23)N1Cc1cccc(OC(F)(F)F)c1 (stereo not given) | -0.0014 | 0.289 | 0.0653 | 0.647 | 0.929 | 2.04 | 1.37 | 0.0511 (inactive) | 0.155 | 0.289 | 1.53 | 0.573 (inactive) | -0.951 (inactive) | 1.61 (inactive) | 3.13 | 0.964 (inactive) | 0.156 | 0.148 | 0.769 | 0.1
O=C1O[C@H](c2ccccc2)[C@H](c2ccccc2)N2[C@H]1[C@@H](C(=O)O)[C@]1(C(=O)Nc3ccc(C#CC4(O)CCCCCC4)cc31)[C@H]2c1ccccc1OCCO | -0.304 | 1.43 | 0.0322 | 0.85 | 1.11 | 0.278 | 1.19 | -0.283 (inactive) | 0.39 | 0.781 | 1.56 | 2.68 (inactive) | -0.155 (inactive) | 0.247 (inactive) | 2.27 | 1.47 (inactive) | 0.366 | 0.621 | 1.11 | 0.494
COC(=O)[C@@]1(Cc2ccc(F)cc2)[C@H]2c3cc(C(=O)N4CCCC4)n(C[C@H](O)CO)c3C[C@H]2CN1C(=O)c1ccccc1 | 0.468 | 0.501 | 0.474 | 0.697 | 1.17 | 2.15 | 1.16 | 3.49 (inactive) | 1.42 | 1.35 | -0.399 | -0.161 (inactive) | 1.34 (inactive) | -0.0363 (inactive) | 1.57 | -0.836 (inactive) | 1.03 | -0.123 | 0.176 | 0.732
